Each structure is given as a SMILES string. The whole screen tested about 5,600 compounds, of which about 390 (7%) showed an effect of 50% or more. Only a selection was taken, and strong results are over-represented in it overall.

In the assay the target is T1, Protein deacetylase HDAC6 (Homo sapiens) (UniProt Q9UBN7).
T1 sequence (whole entry): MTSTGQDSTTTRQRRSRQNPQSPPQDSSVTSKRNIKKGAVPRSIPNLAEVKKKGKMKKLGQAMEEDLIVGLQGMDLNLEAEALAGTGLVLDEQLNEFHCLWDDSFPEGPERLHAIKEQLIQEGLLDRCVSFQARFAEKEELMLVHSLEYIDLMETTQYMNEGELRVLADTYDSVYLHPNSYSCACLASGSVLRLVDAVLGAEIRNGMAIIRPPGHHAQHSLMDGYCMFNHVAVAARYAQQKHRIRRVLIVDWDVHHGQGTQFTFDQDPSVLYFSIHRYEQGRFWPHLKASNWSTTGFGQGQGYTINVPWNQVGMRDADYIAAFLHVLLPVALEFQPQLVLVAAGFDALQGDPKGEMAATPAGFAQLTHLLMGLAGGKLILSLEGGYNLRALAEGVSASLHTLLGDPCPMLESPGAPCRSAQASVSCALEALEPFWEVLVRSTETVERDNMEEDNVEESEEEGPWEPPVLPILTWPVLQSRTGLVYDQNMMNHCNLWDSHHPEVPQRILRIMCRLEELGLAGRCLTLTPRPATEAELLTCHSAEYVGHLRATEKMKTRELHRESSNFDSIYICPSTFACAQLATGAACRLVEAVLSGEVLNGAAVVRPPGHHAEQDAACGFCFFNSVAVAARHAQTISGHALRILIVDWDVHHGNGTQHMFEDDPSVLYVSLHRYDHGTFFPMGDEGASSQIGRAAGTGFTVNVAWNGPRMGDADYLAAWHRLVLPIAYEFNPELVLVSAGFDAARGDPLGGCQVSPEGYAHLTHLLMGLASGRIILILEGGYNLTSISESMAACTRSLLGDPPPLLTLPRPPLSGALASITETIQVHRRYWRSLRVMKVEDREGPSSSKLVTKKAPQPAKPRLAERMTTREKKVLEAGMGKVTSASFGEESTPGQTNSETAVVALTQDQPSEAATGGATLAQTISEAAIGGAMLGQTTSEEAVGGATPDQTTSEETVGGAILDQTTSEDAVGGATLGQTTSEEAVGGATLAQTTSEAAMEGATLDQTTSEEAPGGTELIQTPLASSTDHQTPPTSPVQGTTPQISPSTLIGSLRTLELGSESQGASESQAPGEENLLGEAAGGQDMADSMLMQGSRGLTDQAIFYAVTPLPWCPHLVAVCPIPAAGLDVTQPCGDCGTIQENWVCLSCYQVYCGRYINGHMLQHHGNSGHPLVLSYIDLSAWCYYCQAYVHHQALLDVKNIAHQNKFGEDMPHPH
The conditions noted are these: at 10 µM.
What is called inhibition is the drop in the measured response relative to a control, in per cent. In the case of `COc1ccc(CNC(=O)c2cc(-c3cncc(C)c3)ncc2-c2nccs2)nc1OC`, the inhibition is 8.47%.
In the case of `CCCC(=O)Nc1ncnc2c1ncn2C1O[C@@H]2COP(=O)(O)O[C@H]2[C@H]1OC(=O)CCC` (some centres undefined) it was 3.41%.
In the case of `NS(=O)(=O)c1cc(C(=O)O)cc(N2CCCC2)c1Oc1ccccc1`, the inhibition was 1.91%.
With `CCCC(=O)Nc1ccc(OCC(O)CNC(C)C)c(C(C)=O)c1` (centres undefined) the figure was -5.99%; with `O=C(/C=C/c1ccccc1)NCCO`, 81.5%; with `O=C(O)c1ccccc1`, -0.18%.
`O=C(Nc1cc2cc[nH]c2cn1)c1ccccc1`: the inhibition turned out to be 105%.
With `C/C(=N\N=C(/S)N/N=C(\S)Nc1ccccc1Cl)c1ccccn1` the figure was 41.4%; with `CCOc1cccc(NC(=O)c2ccc(N3CCCC3)c(C(F)(F)F)c2)c1`, 69.4%.
In the case of `N=C(N)NC(=N)N1CCOCC1` it was -0.5%.
In the case of `CCOC(=O)C1CSC(Cc2ccc(OCc3ccc([N+](=O)[O-])cc3)cc2)N1` (centres undefined) it was 13.2%.
On to `CC1(C)CC(Oc2ccc(-c3ccc(-c4cn[nH]c4)cc3O)nn2)CC(C)(C)N1`, for which the inhibition stood at 8.09%.
With `Cc1cc(NCCO)nc(-c2ccc(Br)cc2)n1` the figure was 85.2%; with `CN1CCN(C2=Cc3ccccc3Oc3ccc(Cl)cc32)CC1`, 2.47%; with `Cc1cc(O)c(C(C)C)cc1Cl`, 35.2%.
With `CN(C)Cc1ccc(S(=O)(=O)n2ccc(/C=C/C(=O)NO)c2)cc1` the figure was 101%; with `O=C(Nc1cccc(Br)c1)c1cccc(S(=O)(=O)N2CCCCCC2)c1`, 12.5%.
With `Cc1ccc(C(=O)Nc2ccc(CN3CCN(C)CC3)c(C(F)(F)F)c2)cc1C#Cc1cnc2cccnn12` the figure was 32.8%.
As to `COc1cc2c(cc1OC)CN(CCc1ccc(NC(=O)c3cccc4c(=O)c5cccc(OC)c5[nH]c34)cc1)CC2`, the inhibition is 59.7%.
In the case of `O=C1c2ccc(Nc3ccc(F)cc3F)cc2CCc2ccc(OC[C@H](O)CO)cc21` it was 24.2%.
For the molecule `Nc1cccc2c(=O)[nH][nH]c(=O)c12`, the inhibition was determined as 35.2%.
With `CN[C@@H](C)[C@H]1[C@H](O)C[C@@]2(C)[C@@H]3CC[C@H]4C(C)(C)[C@@H](NC)CC[C@@]45C[C@@]35CC[C@]12C`, the inhibition is -3.38%.
With `CCOC(=O)C1=C(C)NC(c2ccccc2)=C(C(=O)OCc2ccc([N+](=O)[O-])cc2)C1C#Cc1ccccc1` (centres undefined) the figure was -2.41%; with `CCc1cc(C(C)=O)c(O)cc1OCCCCCC(C)(C)c1nn[nH]n1`, 8.67%.
Turning to `CCOC(=O)c1ccc(N)cc1`, the inhibition turned out to be 16.9%.
`COc1cc(COc2cc(N)c(Cl)cc2C(=O)CCC2CCN(CCNS(C)(=O)=O)CC2)cc(OC)c1`: the inhibition turned out to be 28.1%.
Take `CC(=O)Nc1cccc(O)c1`: the inhibition was 34.1%.
With `O=C1C(Cl)=C(N2CCOCC2)C(=O)N1c1ccc(Cl)c(Cl)c1`, the inhibition was determined as 86%.
With `Cc1cc(C)c(N(Cc2ccccc2)S(=O)(=O)c2ccc(OCCNC(=O)c3cc4ccccc4o3)cc2)c(C(=O)NO)c1` the figure was 71.8%; with `CCCNC(=O)N1N=C(c2ccc(N)cc2)c2cc3c(cc2C1C)OCO3` (centres undefined), 26.2%; with `CC1=C(/C=C/C(C)=C/C=C/C(C)=C/C=C/C=C(C)/C=C/C=C(C)/C=C/C2=C(C)C(=O)[C@@H](O)CC2(C)C)C(C)(C)C[C@H](O)C1=O`, 10.4%.
Take `O=C(O)c1nc(=O)[nH]c(=O)[nH]1`: the inhibition is -2.71%.
In the case of `COc1ccc(N(C)c2nc(C)nc3ccccc23)cc1` it was -1.78%; in that of `CCN(CC)CCOc1ccc(Nc2ncc3cc(-c4c(Cl)cccc4Cl)c(=O)n(C)c3n2)cc1`, 12.6%; in that of `COC(=O)Nc1nc2cc(C(=O)c3ccccc3)ccc2[nH]1`, -5.79%.
Consider `COc1cc2nc(N3CCC(N4CCCCC4)CC3)nc(NC3CCCCCC3)c2cc1OC`, for which the inhibition is 0.07%.
In the case of `CN(C)c1ccc2c(c1)Sc1cc(N(C)C)ccc1N2` it was 66.8%.
In the case of `N=C(N)NCCC(=O)O` it was 1.27%.
Regarding `Cc1ccc(/C(=C\CN2CCCC2)c2cccc(/C=C/C(=O)O)n2)cc1`, the inhibition is -6.81%.
For `CCN(CC)CC1CCN(c2ncc3ncnc(Nc4ccc(F)c(Cl)c4)c3n2)CC1`, the inhibition was determined as 22.9%.
Consider `CCOc1ccc(C(=O)OCCN(CC)CC)cc1`, for which the inhibition was 4.93%.
For the molecule `O=C(Nc1ccc2c(O)cc(S(=O)(=O)O)cc2c1)Nc1ccc2c(O)cc(S(=O)(=O)O)cc2c1`, the inhibition was found to be 45.9%.
As to `CC(C)C(C(=O)Nc1nccs1)c1ccc(Cl)cc1` (centres undefined), the inhibition came out at 10.4%.
In the case of `Oc1cccc(-c2c3nc(c(-c4cccc(O)c4)c4ccc([nH]4)c(-c4cccc(O)c4)c4nc(c(-c5cccc(O)c5)c5ccc2[nH]5)CC4)C=C3)c1`, the inhibition was 36.9%.
Turning to `N#Cc1cccc(C(=O)Nc2cc(-c3ccccc3)nn2-c2ccccc2)c1`, the inhibition was determined as 70%.
With `CCCC(=O)C1(c2ccccc2)CCN(C(=O)[C@@H](Cc2ccc(OC)cc2)NC(=O)[C@@H](N)Cc2cncn2C)CC1` the figure was 4.5%; with `NC(C(=O)O)c1ccc(C(=O)O)c(O)c1` (racemic), -7.25%; with `C1=Cc2cccc(OCC3CNCCO3)c2C1` (centres undefined), 18.4%.
With `C#C[C@]1(O)CC[C@H]2[C@@H]3CCC4=CC(=O)CC[C@@H]4[C@H]3CC[C@@]21CC` the figure was -8.51%.

The values are drawn from ChEMBL document CHEMBL4808148, “HDAC6 screening dataset using tau-based substrate in an enzymatic assay yields selective inhibitors and activators” (2021).
